Screening results as filed in PubChem.
KCNH2 3.1 block: blocks the human KCNH2 3.1 channel isoform | U2OS KCNH2 3.1, thallium flux FluxOr; stronger effect = lower value | activity change, % (tested at about 1.8 µM) | 340,000 tested, 0.95% active | AID 720553;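 active = maximum activity change below -70%; inconclusive = maximum activity change from -70% to -50%; inactive = maximum activity change above -50%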;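 note: thallium influx rate constant from kinetic fluorescence after stimulation buffer; % is set by controls: 0 for no effect and ±100 for the full control effect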
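Normalized rate constant (relative to positive and negative DMSO controls) derived from a 2 min kinetic fluorescence read after stimulation; U2OS cells expressing the 3.1 isoform via virus at 1.77 x 10^8 /mL.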
KCNH2 WT inh: blocks the wildtype human KCNH2 potassium channel; Q12809; U2OS, BacMam KCNH2, thallium flux FluxOr; stronger effect = lower value; activity change, % at 1.84 µM; 340,000 tested, 0.37% active; AID 720551;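 active = maximum activity change below -70%; inconclusive = maximum activity change between -70% and -50%; inactive = maximum activity change above -50%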; note: % is set by controls: 0 for no effect and ±100 for the full control effect
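U2OS cells were transduced with wild-type KCNH2 virus (2.03 x 10^8 / mL) for 4 h at room temperature, then cultured overnight at 37 C. Thallium flux was read with FluxOr dye. Rate constants were normalized to DMSO controls.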
TSG101-PTAP inh: blocks PTAP/TSG101 interaction to inhibit HIV-1 budding. Potency, µM (series often up to 115 µM), for inactives: at the top dose activity change, negative = inhibition, actives largely listed as inhibitors. AID 493005. 340,000 tested, under 10 active. Q99816. Fluorescence polarization, FITC-PTAP peptide / Tsg101 binding; active = well fitted inhibition curve with a large enough effect in the main read-out, with a control signal flat, not every such curve was filed as active; inconclusive = small, poorly fitted or top-dose-only effect, or effect the other way, or a change in a side signal; inactive = no such curve, though single readings can be large or run the other way; note: potency is the fitted concentration of half-maximal effect; % of control where 0% means no effect
Target sequence (Q99816 whole entry, looked up): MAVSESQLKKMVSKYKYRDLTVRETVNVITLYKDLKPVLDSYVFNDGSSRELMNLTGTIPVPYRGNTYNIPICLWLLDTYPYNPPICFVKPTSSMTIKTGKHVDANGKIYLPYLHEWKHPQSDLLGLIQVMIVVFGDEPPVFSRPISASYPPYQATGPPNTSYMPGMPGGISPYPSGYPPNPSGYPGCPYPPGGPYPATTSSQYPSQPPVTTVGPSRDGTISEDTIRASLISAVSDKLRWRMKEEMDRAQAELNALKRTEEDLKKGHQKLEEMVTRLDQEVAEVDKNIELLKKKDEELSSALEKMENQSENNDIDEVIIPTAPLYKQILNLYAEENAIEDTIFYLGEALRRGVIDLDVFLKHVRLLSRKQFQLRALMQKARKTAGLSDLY
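Tsg101 binding domain (10 uM final) was mixed with compound and a FITC-labeled PTAP peptide (50 nM final) in HEPES pH 7.5 buffer with NaCl, Tween 20, EDTA and TCEP; fluorescence polarization was read after 20 min at r.t.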
TRPML1 inh: human mucolipin-1 channel inhibition; Q9GZU1; TRPML1-inducible cells, Ca2+ dye fluorescence, FDSS; stronger effect = lower value; inhibition of EC80 agonist-evoked calcium signal; activity change, negative = inhibition, % (test concentration not listed); 390,000 tested, 0.02% active; AID 624415; in the data active = activity change below about -50%; inconclusive = between about -30% and that limit;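 note: stimulus is agonist 54-4 at its EC80 concentration; % is set by controls: 0 for no effect and ±100 for the full control effect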
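Calcium fluorescence in TRPML1-DL cells induced overnight with Tet: a 110 s read after compound pin addition, then a 110 s antagonist read after challenge with 54-4 at 4 uM final (EC80).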
TRPML1 agonist: human mucolipin-1 channel agonism. Q9GZU1. TRPML1-expressing cells, Ca2+ dye fluorescence, FDSS. activation, % (test concentration not listed). 410,000 tested, 0.12% active; in the data active = activation above about 50%; inconclusive = mostly about 30% to 49%; note: 0% is about no effect
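In this qHTS format, compounds were pin-transferred onto Ca8-dye-loaded TRPML1-DL cells induced with Tet overnight, and intracellular Ca2+ fluorescence was recorded kinetically for 110 s after a 10 s baseline. A subsequent 4uM final 54-4 (EC80) addition followed by a second 110 s read served as the antagonist phase.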
GRP78 ERSR act: inducers of ER stress response in human glioma cells | U87-MG GRP78 promoter luciferase reporter, 16 h | Potency, µM, for inactives: at the highest dose activation, hits mostly activators | 420,000 tested, 0.02% active; active = well fitted activation curve with a large enough effect; inconclusive = small, poorly fitted or top-dose-only effect; inactive = no such curve, though single readings can be large or run the other way; note: potency is the fitted concentration of half-maximal effect; series mostly up to about 76 µM; % of control where 0% means no effect; nearly all actives have a fitted effect of over 35% in size
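ERSR induction read as luciferase luminescence (Bright-Glo, 10 min at room temperature) in stably transfected human U87-MG glioma cells exposed to compounds for 16 h, using GRP78 as sensor.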
The depositor's hits bear a star; ? = inconclusive; . = not tested or not shown. Hits are enriched below; roughly 1% of the tested compounds scored in any of these assays.

SMILES	KCNH2 3.1 block	KCNH2 WT inh	TSG101-PTAP inh	TRPML1 inh	TRPML1 agonist	GRP78 ERSR act
COc1ccc(O)c(CN2CCOc3c(cc(-c4cccc(OC)n4)cc3OC)C2)c1	.	.	.	.	.	-4%
COc1cccc(O)c1CN1CCC(C(=O)Nc2ccc(Oc3cccnc3)cc2)CC1	-23	-3	-4%	-11	3	-4%
COc1cc(C)c(CN2C[C@H](Sc3nc4ccccc4[nH]3)C[C@H]2C(=O)N(C)C)cc1C	.	.	.	.	.	-6%
O=C(CCN1C(=O)c2ccccc2C1=O)NC(=S)Nc1cccc(Cl)c1	-72*	-6	0%	4	4	-4%
COc1cc(C(=O)NC2CCN(Cc3ccccc3)CC2)cc(Cl)c1OC	-90*	17	1%	7	1	-2%
Cc1ccc(C(=O)Nc2ccccc2N2CCCCC2)cc1[N+](=O)[O-]	-83*	-7	-6%	27	3	-3%
O=C(NCc1nc2ccccc2[nH]1)C1=C[C@@H](c2ccccc2)C[C@@H](OCCCCO)O1	-17	36	-4%	0	0	-3%
COc1cc(CC(=O)OCC(=O)c2ccc[nH]2)cc(OC)c1OC	5	-5	0%	21	0	-1%
Cc1ccc(NC(=O)C2CCN(C(=O)[C@@H]3Cc4ccccc4CN3)CC2)cc1	-46	-2	-6%	34	0	3%
O=C(NC(Cc1ccccc1)C(=O)O)/C(=C\c1ccc(Cl)cc1)NC(=O)c1ccccc1 (stereo not drawn)	-14	-92*	-4%	-7	0	-4%
Cc1ccnc(N2CCC(C(=O)NCc3ccc4c(c3)OCO4)CC2)n1	-16	-195*	0%	24	-1	-1%
Nc1nc(N2CCN(C(=O)c3ccco3)CC2)nc2ccc(Br)cc12	-89*	.	-13%	14	1	-2%
COC(=O)CNC(=O)CNC(=O)Nc1ccccc1Cl	-77*	-12	-7%	15	0	-6%
Cc1ccc(C(=O)NCc2ccc(N3CCN(C(=O)OC(C)(C)C)CC3)cc2)cc1	-117*	4	-1%	7	0	1%
CCOc1cc(/C=C\c2[nH]c(=O)[nH]c(=O)c2[N+](=O)[O-])ccc1OC(C)CC (stereo not drawn)	0	-2	-2%	-71*	-1	-2%
O=C(CN1CCN(c2ccc(O)cc2)CC1)NC(c1ccccc1)c1ccccc1	-22	26	-3%	2	1	-1%
O=c1oc2c3c4c(cc2c(C(F)(F)F)c1CCN1CCOCC1)CCCN4CCC3	-16	-2	?	-26	91*	-4%
CCCN(CCC)c1ccc(/C=C/c2ccnc3ccccc23)cc1	.	.	.	.	?	14%
Cc1cccc(Nc2ncccc2C(=O)NCc2cccs2)c1C	-73*	-1	-3%	-8	10	-1%
S=c1[nH]nc(-c2ccccc2)n1Cc1ccccc1	13	0	-4%	-8	0	-4%
CCOC(=O)C1(CCOc2ccccc2)CCN(Cc2cccc(OCCO)c2)CC1	?	-8	-7%	7	0	-6%
COC(=O)C(C)Oc1cc(OC(C)C(=O)OC)c2c(-c3ccccc3)cc(=O)oc2c1 (stereo not drawn)	-4	-6	2%	0	0	32µM*
O=C(Cc1ccccc1)Nc1sc2c(c1C(=O)Nc1ccccc1)CCCCC2	.	.	.	-7	3	0%
CNC(=O)C(C)NS(=O)(=O)c1ccc(F)cc1 (stereo not drawn)	-4	-91*	0%	1	0	-6%
